Measured values reported in PubChem BioAssay.
The source made the active and inactive calls.

Legend:
[1] = test system: Plasmodium falciparum Sir2 (PF13_0152, Sir2A); test: Plasmodium falciparum Sir2A binding compounds – biochemical, small-molecule microarray, 635 nm fluorescence, primary screen (AID 1098); conditions: fluorescence 635 nm, higher = more signal;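 also: score merges spot fluorescence intensity with its signal-to-noise ratio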
[2] = probe aDKK1 binding to arrayed compounds – biochemical, biotinylated probe, 635/667 nm fluorescence, primary screen (AID 1099); conditions: small-molecule microarray, higher = more signal;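 also: score merges 667nm spot fluorescence with signal to noise across triplicate slides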
[3] = probe aCHRDL2 binding to arrayed compounds – biochemical, biotinylated probe, 635/667 nm fluorescence, primary screen (AID 1100); conditions: small-molecule microarray, higher = more signal
[4] = change in splice reporter luminescence, either direction, cell-based, HEK293, spliceosome inhibition project, primary screen (AID 1101); conditions: HEK293 splicing luciferase reporter, 24 h, higher = more signal, called active from +8 up or from −8 down;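 also: HEK293 cells carrying a splicing-competent luciferase reporter gene; test concentration not given here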
[5] = target: Fibroblast growth factor 10 (Homo sapiens) (UniProt O15520); test: compounds binding fibroblast growth factor 10 – biochemical, small-molecule microarray, 635 nm fluorescence, primary screen (AID 1102); conditions: FGF10 binding, fluorescence 635 nm, higher = more signal
[6] = test system: glycogen synthase kinase-3 (GSK3A per assay name; protocol says GSK3B); test: compounds binding glycogen synthase kinase-3 – biochemical, small-molecule microarray, 635 nm fluorescence, GSK3A, primary screen (AID 1103); conditions: fluorescence 635 nm, higher = more signal; also: the record names both GSK3A and GSK3B
[7] = target: Epidermal growth factor receptor (Homo sapiens) (UniProt P00533); test: compounds binding epidermal growth factor receptor – biochemical, small-molecule microarray, 635 nm fluorescence, primary screen (AID 1104); conditions: EGFR binding, higher = more signal;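 also: score merges 667 nm emission intensity with spot signal to noise over triplicate slides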
[8] = target: Follistatin-related protein 3 (Homo sapiens) (UniProt O95633); test: compounds binding follistatin-related protein 3 – biochemical, small-molecule microarray, 635 nm fluorescence, primary screen (AID 1105); conditions: FSTL3 binding, higher = more signal;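 also: score merges emission near 667 nm and signal to noise per printed spot across three slides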
[9] = target: Dickkopf-related protein 1 (Homo sapiens) (UniProt O94907); test: small molecules binding DKK1 protein – biochemical, small-molecule microarray, 635 nm fluorescence scan, primary screen (AID 1106); conditions: higher = more signal;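 also: score merges emission near 667 nm with signal to noise over three replicate slides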
[10] = test system: Inhibin beta A chain (activin A); test: small molecules binding activin A – biochemical, small-molecule microarray, 635 nm fluorescence scan, primary screen (AID 1107); conditions: INHBA, higher = more signal;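 also: mouse activin A protein probed at 4.33 µg/mL on printed slides; score merges bound-protein fluorescence near 667 nm with spot signal-to-noise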
[11] = test system: Human papillomavirus type 1a protein E7 (residues 44-93); test: small molecules binding HPV E7 44-93 – biochemical, small-molecule microarray, residues 44-93, 635 nm fluorescence, primary screen (AID 1108); conditions: fluorescence 635 nm, higher = more signal;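 also: E7 fragment applied at 1 µg/mL in TBST for 1 h at 4 C; score combines spot fluorescence with its signal to noise ratio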
[12] = hepatitis C replication reporter changes, two-sided – Huh7 cells, luciferase reporter, HCV replication inhibitor project, primary screen (AID 1109); conditions: Huh7 HCV replicon luciferase reporter, 48 h; higher = more signal;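 also: huh7 hepatoma cells harbouring a luciferase neomycin HCV replicon reporter; luciferase luminescence as measure of HCV replicon replication; test concentration not given here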
[13] = target: Left-right determination factor 2 (Homo sapiens) (UniProt O00292); test: small molecules binding LEFTY2 protein – biochemical, small-molecule microarray, 635 nm fluorescence scan, primary screen (AID 1110); conditions: higher = more signal
[14] = target: Calmodulin-1 (Homo sapiens) (UniProt P0DP23); test: small molecules binding calmodulin-1 with EGTA – biochemical, small-molecule microarray, Cy5-labelled CALM1, profiling panel (AID 1111); conditions: Cy5-CALM1 binding fluorescence, higher = more signal;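 also: labelled calmodulin applied in Tris saline Tween buffer holding calcium plus EGTA and DTT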
[15] = target: Calmodulin-1 (Homo sapiens) (UniProt P0DP23); test: small molecules binding Ca-loaded calmodulin-1 – biochemical, small-molecule microarray, Cy5-labelled CALM1, plus calcium, artefact control for SMM control-protein annotation, profiling panel (AID 1112); conditions: Cy5-CALM1 binding fluorescence, higher = more signal;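 also: score merges spot fluorescence with signal to noise from triplicate slides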
[16] = probe aWnt5a binding to arrayed compounds – biochemical, biotinylated probe, 635/667 nm fluorescence, primary screen (AID 1113); conditions: small-molecule microarray, higher = more signal;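 also: score merges 667 nm fluorescence intensity with signal-to-noise per printed feature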
[17] = probe aShh binding to arrayed compounds – biochemical, biotinylated probe, 635/667 nm fluorescence, primary screen (AID 1114); conditions: small-molecule microarray, higher = more signal;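 also: probe is biotin-labelled aShh protein from a stem cell growth factor screen; measures binding of labelled protein to compounds printed on the slide; score merges feature fluorescence at 667 nm with signal-to-noise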
[18] = probe aNog binding to arrayed compounds – biochemical, biotinylated probe, 635/667 nm fluorescence, primary screen (AID 1115); conditions: small-molecule microarray, higher = more signal;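 also: probe is biotinylated aNog protein used at 0.15 µg/mL for 1 h at 4 C; z-score combines 667 nm fluorescence of each spot with its signal to noise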
[19] = target: Torsin-1A-interacting protein 1 (Homo sapiens) (UniProt Q5JTV8); test: compound microarray binding of lysate hLAP1 – cell lysate, small-molecule microarray, COS7 lysate, 635/667 nm fluorescence, primary screen (AID 1116); conditions: 635 nm fluorescence, higher = more signal
[20] = target: Alpha-bungarotoxin (Bungarus multicinctus) (UniProt P60615); test: compounds binding labelled alpha-BTX control protein – biochemical, small-molecule microarray, Alexa647 label, 635/667 nm fluorescence, artefact control for SMM control protein annotation, profiling panel (AID 1117); conditions: alpha-BTX-A647 binding fluorescence, higher = more signal
Chain of Alpha-bungarotoxin (Bungarus multicinctus) (P60615 whole entry, looked up): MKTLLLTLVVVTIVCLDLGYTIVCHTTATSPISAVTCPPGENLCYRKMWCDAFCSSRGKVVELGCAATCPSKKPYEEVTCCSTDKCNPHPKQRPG

Chain of Torsin-1A-interacting protein 1 (Homo sapiens) (Q5JTV8 whole entry, looked up): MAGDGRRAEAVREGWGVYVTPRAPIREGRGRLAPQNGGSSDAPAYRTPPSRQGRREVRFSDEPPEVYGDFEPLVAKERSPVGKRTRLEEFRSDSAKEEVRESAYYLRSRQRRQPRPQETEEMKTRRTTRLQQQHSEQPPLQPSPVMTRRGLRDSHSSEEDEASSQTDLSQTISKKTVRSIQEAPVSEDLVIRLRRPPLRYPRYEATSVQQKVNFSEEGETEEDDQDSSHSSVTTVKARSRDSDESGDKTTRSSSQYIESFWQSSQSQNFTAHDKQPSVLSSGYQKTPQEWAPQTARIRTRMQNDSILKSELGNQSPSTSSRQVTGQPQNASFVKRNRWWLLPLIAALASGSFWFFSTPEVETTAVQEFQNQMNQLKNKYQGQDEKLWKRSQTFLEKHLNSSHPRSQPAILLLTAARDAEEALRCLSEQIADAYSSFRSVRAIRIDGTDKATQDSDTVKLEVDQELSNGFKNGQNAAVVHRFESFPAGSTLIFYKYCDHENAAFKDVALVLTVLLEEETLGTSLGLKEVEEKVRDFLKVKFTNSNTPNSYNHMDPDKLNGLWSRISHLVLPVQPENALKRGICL
Chain of Epidermal growth factor receptor (Homo sapiens) (P00533 whole entry, looked up): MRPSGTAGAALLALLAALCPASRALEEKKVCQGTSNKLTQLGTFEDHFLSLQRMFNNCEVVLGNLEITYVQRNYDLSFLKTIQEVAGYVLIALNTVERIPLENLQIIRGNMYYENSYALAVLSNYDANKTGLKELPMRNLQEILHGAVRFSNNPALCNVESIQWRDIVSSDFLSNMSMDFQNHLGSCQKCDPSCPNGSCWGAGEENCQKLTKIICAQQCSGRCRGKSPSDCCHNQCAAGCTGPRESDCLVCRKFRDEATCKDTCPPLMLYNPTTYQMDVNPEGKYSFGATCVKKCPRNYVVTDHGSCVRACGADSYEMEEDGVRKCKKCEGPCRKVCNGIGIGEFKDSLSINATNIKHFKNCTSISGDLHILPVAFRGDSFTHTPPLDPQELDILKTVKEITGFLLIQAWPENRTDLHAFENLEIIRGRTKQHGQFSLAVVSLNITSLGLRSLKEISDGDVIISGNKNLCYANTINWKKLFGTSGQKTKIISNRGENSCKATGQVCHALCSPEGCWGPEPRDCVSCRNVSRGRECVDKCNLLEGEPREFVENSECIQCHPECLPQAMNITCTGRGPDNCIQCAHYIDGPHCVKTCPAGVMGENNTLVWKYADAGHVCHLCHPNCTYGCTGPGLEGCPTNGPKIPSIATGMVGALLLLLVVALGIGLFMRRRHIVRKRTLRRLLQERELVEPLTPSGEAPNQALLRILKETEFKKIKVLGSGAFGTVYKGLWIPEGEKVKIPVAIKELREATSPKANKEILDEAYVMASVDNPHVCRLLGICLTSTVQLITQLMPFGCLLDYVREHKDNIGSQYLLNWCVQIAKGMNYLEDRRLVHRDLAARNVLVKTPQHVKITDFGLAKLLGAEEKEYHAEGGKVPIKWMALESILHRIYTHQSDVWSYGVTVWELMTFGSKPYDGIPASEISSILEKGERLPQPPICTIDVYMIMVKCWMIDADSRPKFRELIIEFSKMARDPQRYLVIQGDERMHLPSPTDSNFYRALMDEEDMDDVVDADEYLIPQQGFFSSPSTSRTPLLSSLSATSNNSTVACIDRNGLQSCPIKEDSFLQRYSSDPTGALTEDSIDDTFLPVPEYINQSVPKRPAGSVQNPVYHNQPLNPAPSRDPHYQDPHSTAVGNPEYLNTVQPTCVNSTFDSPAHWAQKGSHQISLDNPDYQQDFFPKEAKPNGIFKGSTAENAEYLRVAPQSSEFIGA
Chain of Dickkopf-related protein 1 (Homo sapiens) (O94907 whole entry, looked up): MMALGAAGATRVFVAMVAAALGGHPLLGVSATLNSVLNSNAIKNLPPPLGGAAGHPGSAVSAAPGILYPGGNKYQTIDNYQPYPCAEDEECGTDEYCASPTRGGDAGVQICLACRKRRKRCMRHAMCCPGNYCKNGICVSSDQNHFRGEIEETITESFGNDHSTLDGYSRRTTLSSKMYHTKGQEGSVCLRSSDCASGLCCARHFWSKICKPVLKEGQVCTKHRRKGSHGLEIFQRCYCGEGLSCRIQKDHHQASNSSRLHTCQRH
Chain of Follistatin-related protein 3 (Homo sapiens) (O95633 whole entry, looked up): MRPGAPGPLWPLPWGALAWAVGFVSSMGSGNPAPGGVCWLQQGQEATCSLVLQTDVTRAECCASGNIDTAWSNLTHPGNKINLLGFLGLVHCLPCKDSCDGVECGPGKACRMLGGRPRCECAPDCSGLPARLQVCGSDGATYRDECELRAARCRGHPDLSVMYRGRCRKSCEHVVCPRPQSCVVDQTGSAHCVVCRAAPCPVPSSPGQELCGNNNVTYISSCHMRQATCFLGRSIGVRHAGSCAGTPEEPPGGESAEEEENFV
Chain of Fibroblast growth factor 10 (Homo sapiens) (O15520 whole entry, looked up): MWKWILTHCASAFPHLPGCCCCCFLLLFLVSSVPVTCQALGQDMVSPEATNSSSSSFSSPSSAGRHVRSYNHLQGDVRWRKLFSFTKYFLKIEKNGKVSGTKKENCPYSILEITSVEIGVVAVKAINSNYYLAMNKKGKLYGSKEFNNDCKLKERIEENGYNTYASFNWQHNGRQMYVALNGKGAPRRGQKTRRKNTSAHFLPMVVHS
Chain of Left-right determination factor 2 (Homo sapiens) (O00292 whole entry, looked up): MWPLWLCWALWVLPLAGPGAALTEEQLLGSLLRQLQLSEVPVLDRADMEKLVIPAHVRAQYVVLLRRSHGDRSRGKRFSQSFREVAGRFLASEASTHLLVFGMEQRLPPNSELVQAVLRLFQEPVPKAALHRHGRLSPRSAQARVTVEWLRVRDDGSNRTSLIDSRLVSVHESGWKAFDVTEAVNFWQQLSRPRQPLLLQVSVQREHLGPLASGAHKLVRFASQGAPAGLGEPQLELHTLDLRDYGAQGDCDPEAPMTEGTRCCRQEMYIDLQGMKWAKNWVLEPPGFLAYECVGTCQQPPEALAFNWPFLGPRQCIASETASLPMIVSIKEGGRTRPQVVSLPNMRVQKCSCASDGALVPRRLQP

Compound	composite z-score [1]	composite z-score [2]	composite z-score [3]	z-score [4]	composite z-score [5]	composite z-score [6]	composite z-score [7]	composite z-score [8]	composite z-score [9]	composite z-score [10]	composite z-score [11]	z-score [12]	composite z-score [13]	composite z-score [14]	composite z-score [15]	composite z-score [16]	composite z-score [17]	composite z-score [18]	composite z-score [19]	composite z-score [20]
C[C@H]1C2[C@H](Cc3ccccc3)NC(=O)[C@]23C(=O)N[C@H](Cc2ccccc2)C(=O)N[C@H](Cc2ccccc2)C(=O)NC/C=C/CCC/C=C/C3[C@@H]2O[C@]12C (stereo not given in full)	1.17	-0.319	-0.327	-0.549 (inactive)	0.398	0.309	0.17	1.4	0.54	0.645	1.39	0.554	-0.0974	-0.343	-1.28	-0.124	-0.123	-0.0662	-0.564	0.617
COC(=O)[C@@]1(Cc2ccc(F)cc2)[C@H]2c3cc(C(=O)N(C)C)n(CCc4c[nH]c5ccc(OC)cc45)c3C[C@H]2CN1C(=O)c1ccccc1	-0.138	1.76	1.31	-2.71 (inactive)	-0.162	0.27	-0.446	-0.108	-1.73	0.812	1.47	-1.94	-0.995	1.72	1.16	0.27	0.764	1.7	2.15	1.04
COCCOC(=O)N1C(=O)[C@@]2(c3ccccc31)[C@H](C(=O)N1CCCCCCC1)[C@H]1C(=O)O[C@H](c3ccccc3)[C@H](c3ccccc3)N1[C@@H]2c1ccccc1OCCO	1.72	2.76	1.66	-0.0563 (inactive)	1.09	1.29	1	1.52	1.5	2.02	1.36	-1.78	0.941	2.43	1.43	0.883	2.65	2.48	4.19	2.36
COc1ccc(C(O)C2C=CC3C(=O)N(c4ccccc4)C(=O)C3N2Nc2ccccc2)c2ccccc12 (stereo not given)	1	0.927	0.947	0.66 (inactive)	-0.0394	0.0564	-0.413	0.165	-0.611	1.19	-0.34	-1.91	-0.608	1.25	0.851	-0.0792	-0.218	0.941	0.814	0.93
C=C(COC)/C(=C/C[C@H](OC(C)=O)c1ccccc1OCCO)c1cnc2ccccc2c1	0.279	-0.0732	-0.0887	0.11 (inactive)	1.16	0.521	0.486	1.41	0.743	1.85	1.29	-1.57	0.425	0.177	-0.173	-0.0944	0.0756	0.226	-0.0998	0.625
